A selection follows.
aSyn UTR act = Activators via SNCA 5'UTR binding, MLPCN; alpha-synuclein 5'UTR reporter, activators screen; activity score, % (tested at 7.5 µM), hits read low; 7.1% of 300,000 active; in the data active = activity score below about -60%
An asterisk follows results filed as active.

SMILES	aSyn UTR act
COc1ccc(OC)c(-c2cc(C(=O)Nc3c(C)nn(Cc4ccccc4C)c3C)no2)c1	60.3
Cc1cc(NC(=O)CC2CCCC2)ccc1Br	-122.8*
CC(C)c1ccc(N(C(=O)c2ccco2)C(C(=O)NC2CCCC2)c2ccncc2)cc1 (stereo not given)	-149.5*
Clc1ccc(/C(Cc2nc3ccccc3[nH]2)=N\Nc2ccccc2)cc1	-115.1*
Cc1occc1C(=O)NC1CCCCCCC1	-77.4*
O=C(Nc1ccc(Cl)c(Cl)c1)OCc1cccnc1	-73.0*
Cc1ccc(NC(=O)Nc2ccnc(-c3cccnc3)n2)cc1	109.6
CC(C)(C)C(=O)OCc1nc(-c2ccc(F)cc2)cs1	-106.2*
CSCCC(=O)N1CCC(n2nccc2NC(=O)c2ccc3c(c2)OCO3)CC1	-84.1*
Nc1nc(-c2cc(-c3ccccc3)no2)cs1	-173.6*
O=C(c1cc2cc(F)ccc2[nH]1)N1CCc2ccccc21	-176.7*
O=C1CSC(c2ccc(F)cc2)N1c1nc2ccccc2s1 (stereo not given)	-91.3*
O=c1c2ccccc2nnn1COc1ccc(Cl)cc1Br	-153.8*
CCN(CC)C(=O)c1sc2nc(-c3ccc(OC)cc3)cn2c1C	-150.5*
CCCOc1cccc(C(=O)NC(=S)Nc2ccc(N3CCN(C)CC3)cc2)c1	-68.8*
ONC(=Nc1ccc(Cl)cc1)c1ccc(Cl)cc1	-99.8*
O=C(Nc1ccc(OC(F)F)c(Cl)c1)c1cccc(OC(F)F)c1	-82.5*
COc1cc(-c2noc(C)c2C#Cc2ccccn2)cc(OC)c1OC	85.8
COCCCNC(=O)c1ccc(N2CCCC2)c(NS(=O)(=O)c2ccc(C)cc2)c1	-72.5*
O=C(/C=C/c1cccnc1)c1ccc(NC(=O)c2cccc(Br)c2)cc1	-103.2*
COc1ccccc1C(=O)Nc1ccc2c3c(cccc13)CC2	-117.6*
CCC1CCc2c(sc(NC(=O)c3cnccn3)c2C(N)=O)C1 (stereo not given)	-85.5*
CC(=O)c1ccc(NC(=O)/C(Cl)=C/c2ccccc2)cc1	-174.7*
Cc1c(C)c2ccc(OCC(=O)Nc3ccccn3)c(C)c2oc1=O	109.5
COC(=O)/C=C/COc1ccccc1[N+](=O)[O-]	-62.8*
SMILES	aSyn UTR act
Cc1occc1C(=O)N/N=C/C=C/c1ccccc1	-138.1*
Cc1ccnc(SCC(=O)c2cccs2)n1	-95.0*
CC(C)(C)Cc1nnc(NC(=O)c2ccc([N+](=O)[O-])cc2)s1	-77.3*
O=C(Nc1nccs1)c1csc2c1CCCC2	-128.9*
COc1ccc(OCc2nc3ccccc3[nH]2)cc1	-113.3*
COc1ccc(NS(=O)(=O)c2cc(NC(=O)c3ccc(C)o3)ccc2N2CCCCC2)cc1	-62.1*
CC(/C=C/c1ccccc1F)=N\NC(=O)C(C)C	-78.2*
CC1CCc2c(sc3nc(CSc4n[nH]c(N)n4)[nH]c(=O)c23)C1 (stereo not given)	-92.3*
O=C(Nc1ccc2c(c1)C(=O)OC2)c1ccc(F)cc1F	-63.1*
CCOC(=O)c1c(N/N=C/c2cccnc2)n[nH]c1C	-157.2*
Cc1cc(C)c([N+](=O)[O-])cc1-c1ccc(/C=N/c2c(-c3ccco3)nc3ccccn23)o1	-91.9*
C=CCn1c(C)cc(C2=NNC(=NC(C)(C)C)SC2)c1C	89.4
Cc1ccc(F)cc1NCC(=O)Nc1ccc(Br)cc1	-145.6*
N/C(=N\OC(=O)/C=C/c1ccccc1)c1ccccn1	-99.4*
O=C(CCl)N1c2ccccc2SCC1c1ccccc1 (stereo not given)	-64.2*
COc1ccc(CNC(=O)c2cc(C3CC3)on2)cc1	-106.2*
CC(=O)Nc1cccc(-n2nnc(SCC(=O)c3ccccc3)n2)c1	-121.3*
O=C(Nc1nnc(C2CC2)s1)c1cccs1	-74.1*
COc1cccc(NC(=O)C2COc3ccccc3O2)c1 (stereo not given)	-200.9*
COc1cc(OC)c(C(=O)Nc2ccc3ccccc3c2)cc1OC	-232.1*
O=C(NC1CCCC1)c1cc2ccccc2o1	-107.2*
COc1ccccc1C(=O)Nc1cccc(NC(=O)c2ccccc2OC)n1	-112.3*
CC(C)(C)C(=O)NC(=S)Nc1ccc(F)cc1	-84.2*
CCC1CCCCN1C(=O)c1ccc([N+](=O)[O-])o1 (stereo not given)	-78.7*
CCC(C)(C)c1nnc(NC(=O)c2cccc([N+](=O)[O-])c2)s1	-146.7*
SMILES	aSyn UTR act
CC(C)CSc1nnc2c3ccccc3n(C)c2n1	-75.2*
Cc1cccc(C)c1OCc1cc(C(=O)N2CCC(c3ccccc3)CC2)no1	-79.8*
CCn1c2ccccc2c2cc(CNCc3ccc(OC)cc3OC)ccc21	62.6
O=C(O)c1ccc(N/N=C/c2c[nH]c3ccccc23)cc1	78.6
Cc1ccc(-c2nn(-c3ccccc3)cc2/C=N/n2c(-c3ccncc3)n[nH]c2=S)cc1	-85.9*
Cc1ccc(-c2csc(Cc3nc(-c4ccc5c(c4)CCC(=O)N5)cs3)n2)cc1	-124.4*
Cc1ccc(Cn2ccc(=O)c(OCc3ccccc3)c2C)cc1	-109.5*
Cc1cc(C)nc(Nc2n[nH]c(-c3cccc4ccccc34)n2)n1	-88.0*
CS(=O)(=O)c1ccc(C(=O)Nc2ccc(-c3nc4ccccc4[nH]3)cc2)cc1	-67.3*
Cc1nn(-c2ccc(N3CCCCC3)nn2)c(C)c1CCC(=O)Nc1ccc(F)cc1	-89.8*
Cc1cc(N2CCOCC2)nc2ccc(NC(=O)CCC(=O)N3CCN(c4ccccc4F)CC3)cc12	-126.8*

Bioassay records (PubChem)
